# In PubChem BioAssay:
# Records with an inconclusive call do not appear. Active and inactive are the calls of the source.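 How the source made its calls, unless noted: active means Her2 level under about 52% in both replicate screens, with viability over 70% of control (limit read from the data); inconclusive means Her2 under the limit in one screen only, or viability under 70%; inactive means Her2 level above the set limit.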
# Columns and labels:
# [1] = reducers of endogenous Her2 protein level, primary screen, SKBR3 breast tumor cells, AlphaScreen, ATP viability (AID 461); details: 18-24 h, measured here: SKBR3 viability, ATP luminescence, at 10 µM;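 on Her2 level: lower value means less Her2 protein in the cells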;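 on viability: percent of carrier control wells set as 100% viability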
# [2] = molecular target: Receptor tyrosine-protein kinase erbB-2 (Homo sapiens) (UniProt P04626); experiment: as above; details: 18-24 h, at 10 µM, stronger effect = lower value
# Receptor tyrosine-protein kinase erbB-2 (Homo sapiens), sequence (P04626 whole entry, looked up): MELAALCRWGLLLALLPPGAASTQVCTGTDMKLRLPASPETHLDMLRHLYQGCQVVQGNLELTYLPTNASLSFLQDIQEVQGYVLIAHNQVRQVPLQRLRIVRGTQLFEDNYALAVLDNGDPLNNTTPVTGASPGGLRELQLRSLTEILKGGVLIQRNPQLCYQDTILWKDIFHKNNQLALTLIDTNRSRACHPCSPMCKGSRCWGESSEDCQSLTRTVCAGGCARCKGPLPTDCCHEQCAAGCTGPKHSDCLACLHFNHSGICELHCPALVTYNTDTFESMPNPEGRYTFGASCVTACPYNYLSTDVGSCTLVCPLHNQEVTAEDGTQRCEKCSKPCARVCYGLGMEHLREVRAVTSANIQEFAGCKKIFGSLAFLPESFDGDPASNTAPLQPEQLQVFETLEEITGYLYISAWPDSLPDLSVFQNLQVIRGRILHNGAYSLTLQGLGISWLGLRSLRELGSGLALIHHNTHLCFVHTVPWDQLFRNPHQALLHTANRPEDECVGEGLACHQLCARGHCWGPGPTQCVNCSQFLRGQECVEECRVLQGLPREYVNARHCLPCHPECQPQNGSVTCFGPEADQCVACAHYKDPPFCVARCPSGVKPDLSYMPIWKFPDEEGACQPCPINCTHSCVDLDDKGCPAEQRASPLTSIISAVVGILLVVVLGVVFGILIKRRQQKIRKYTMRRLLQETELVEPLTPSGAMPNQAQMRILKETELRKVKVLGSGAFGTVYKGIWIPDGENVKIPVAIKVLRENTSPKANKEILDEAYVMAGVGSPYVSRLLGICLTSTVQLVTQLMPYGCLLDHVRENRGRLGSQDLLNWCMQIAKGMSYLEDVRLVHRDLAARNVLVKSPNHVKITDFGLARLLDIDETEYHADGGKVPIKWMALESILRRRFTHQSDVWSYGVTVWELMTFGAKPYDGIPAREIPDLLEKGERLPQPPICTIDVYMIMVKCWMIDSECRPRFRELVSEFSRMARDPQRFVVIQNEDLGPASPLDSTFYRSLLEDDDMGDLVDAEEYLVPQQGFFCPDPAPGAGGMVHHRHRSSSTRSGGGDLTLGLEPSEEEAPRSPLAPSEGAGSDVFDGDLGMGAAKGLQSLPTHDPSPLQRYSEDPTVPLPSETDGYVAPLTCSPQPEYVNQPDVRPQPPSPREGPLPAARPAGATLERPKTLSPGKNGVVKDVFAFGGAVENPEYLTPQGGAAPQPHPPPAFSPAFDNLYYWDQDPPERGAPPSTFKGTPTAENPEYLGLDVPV
# [3] = SK-BR-3 cell growth inhibitors, pilot screen, 24 h, human (AID 572;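 active means viability at or below 10% of carrier control in both of two separate runs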;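 further: compound exposure lasted between 18 and 24 h rather than exactly 24 h; 100% = carrier-treated control wells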); details: SK-BR-3 viability, CellTiter-Glo luminescence, at 10 µM, stronger effect = lower value
# [4] = HUVEC growth inhibition – cell-based, human, primary screen (AID 575;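 active means viability at or below 30% in both replicate assays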;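 further: 100% = median of untreated cell wells with 0.1% DMSO on each plate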); details: HUVEC proliferation, CellTiter-Glo luminescence, 72 h; at 10 µM; stronger effect = lower value
# [5] = growth inhibitors of H69AR lung tumor, primary screen, human, duplicate replicates (AID 580;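 active means viability at or under a set limit in both replicates, limit being median viability minus 3 SD, cut at about 48% in these data, passing the limit was not always enough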;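 further: 100% = mean luminescence of untreated wells and 0% = no signal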); details: H69AR lung tumor cells viability, ATP luminescence, 72 h; at 10 µM; stronger effect = lower value
# [6] = 384-well plate pilot, post-Golgi transport modulator project, inhibition of yeast transport mutant growth (AID 636; in the data active means inhibition above about 31%); details: absorbance 615 nm, about 18 h, stronger effect = higher value
# [7] = growth suppression of yeast trafficking mutant, preliminary HTS, modulators of trafficking downstream of Golgi apparatus project, 1536-format plate, OD 615 nm (AID 637; in the data active means inhibition above about 30%); details: yeast transport mutant growth, absorbance 615 nm, 18 h; stronger effect = higher value
# [8] = reversal of MRP1-mediated doxorubicin resistance, pilot screen, H69AR cells, doxorubicin co-treatment (AID 601;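 active means viability loss from added drug above about 55%, and viability with drug at most 40%, in both replicates, limit read from the data, passing the limit was not always enough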); details: CellTiter-Glo, 72 h, at 10 µM; for differential viability (reversal): stronger effect = higher value
# [9] = OD615 S. cerevisiae growth inhibition, permissive medium, pilot counter-assay, permissive growth control for S. cerevisiae lifespan shortening project (AID 705;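 active means growth inhibition above 25% in both replicates, a cutoff set 3 SD above the mean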); details: OD615, 24 h, at 10 µM, stronger effect = higher value
# [10] = Restrictive medium S. cerevisiae growth inhibition, OD615, pilot screen of yeast lifespan reduction project, restrictive growth control (AID 706;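 active means growth inhibition above a set limit, 3 SD over mean compound inhibition, in both replicates, cut at about 43% in these data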;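 further: modified DeaD lifespan yeast strain shifted to restrictive glucose medium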); details: OD615, 48 h, at 10 µM, stronger effect = higher value
# [11] = viability gain of MRP-1-high H69AR cells under doxorubicin, pilot screen, MRP-1 activator project, CellTiter-Glo, duplicate (AID 807;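 active means viability increase at or above a cutoff of the median across tested compounds plus 3 SD, cut at about 8.5% in these data, passing the limit was not always enough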;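 further: compound pretreatment 18-22 h then 72 h combined with doxorubicin; 0% = doxorubicin alone and 100% = vehicle without doxorubicin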); details: H69AR viability with doxorubicin, CellTiter-Glo luminescence; at 10 µM; stronger effect = higher value
# [12] = growth suppression of beta-catenin knockout HCT116, pilot screen, human colon tumor cells (AID 823;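 active means cell viability at or below a set limit in both duplicate runs, the limit being the all-compound median minus 4 SD, cut at about 23% in these data, passing the limit was not always enough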;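 further: 0% = wells killed by 20 µM Hyamine and 100% = untreated DMSO cell wells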); details: CellTiter-Glo, 60 h, at 10 µM, stronger effect = lower value
# [13] = growth suppression of PTEN-deleted HCT116, pilot screen, cell-based, HCT116 clonal line, CellTiter-Glo (AID 824;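 active means viability at or below 27.92% in each of two runs, the all-compound median minus 4 SD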;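 further: 0% = 20 µM Hyamine control and 100% = vehicle cell control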); details: 60 h, at 10 µM, stronger effect = lower value
# [14] = inhibitors of the yeast RAM network, pilot screen, dse1pr::URA3 reporter, 5-FOA selection (AID 869;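 active means inhibition over a set limit, the all-compound mean plus 3 SD, in both replicate runs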;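 further: 0% = DMSO wells with no growth and 100% = 10 µM 1-NA-PP1 with full growth; RAM network block rescues cells from 5-FOA so hits raise OD615 growth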); details: S. cerevisiae dse1pr::URA3 5-FOA growth, OD615, 2 d; at 10 µM; stronger effect = higher value; strain carries analog-sensitive mutant Cbk1 kinase
# [15] = H69AR cells + 2 uM doxorubicin, measured here: viability with 2 uM doxorubicin, stronger effect = lower value
# [16] = H69AR cells, compound alone cytotoxicity
compound,measurement,setting,value
Cn1c(=N)c(S(=O)(=O)c2ccccc2)cc2c(=O)n3ccccc3nc21,viability,[1],83.5%
same,Her2 level,[2],108% (inactive)
same,viability,[3],83.5% (inactive)
same,viability,[4],83% (inactive)
same,viability,[5],75% (inactive)
same,inhibition,[6],3.87% (inactive)
same,inhibition,[7],31.8% (active)
CC(C)COC(=O)C1C2C=CC3(CN(C(C)c4ccc(Br)cc4)C(=O)C13)O2 (stereo not given),viability,[1],114%
same,Her2 level,[2],100% (inactive)
same,viability,[3],114% (inactive)
same,viability,[4],101% (inactive)
same,viability,[5],94.9% (inactive)
same,differential viability (reversal),[8]; H69AR cells + 2 uM doxorubicin,11.3% (inactive)
same,viability,[8]; [15],83.6%
same,viability,[8]; [16],94.9%
same,inhibition,[6],-6.53% (inactive)
same,inhibition,[7],-5.74% (inactive)
same,growth inhibition,[9],-9.09% (inactive)
same,growth inhibition,[10],5.3% (inactive)
same,viability increase,[11],-2.82% (inactive)
same,viability,[12],98.3% (inactive)
same,viability,[13],95.8% (inactive)
same,inhibition,[14],0.915% (inactive)
Cc1onc(-c2ccccc2Cl)c1C(=O)NCCn1c(C)cc2ccccc21,viability,[1],79%
same,Her2 level,[2],80.5% (inactive)
same,viability,[3],79% (inactive)
same,viability,[4],78.3% (inactive)
same,viability,[5],83.3% (inactive)
same,differential viability (reversal),[8]; H69AR cells + 2 uM doxorubicin,-6.36% (inactive)
same,viability,[8]; [15],89.6%
same,viability,[8]; [16],83.3%
same,inhibition,[6],-3.2% (inactive)
same,inhibition,[7],1.17% (inactive)
same,growth inhibition,[9],-8.05% (inactive)
same,growth inhibition,[10],0.31% (inactive)
same,viability increase,[11],-2.02% (inactive)
same,viability,[12],78.8% (inactive)
same,viability,[13],85.7% (inactive)
same,inhibition,[14],1.56% (inactive)
C=CCN1C(=O)/C(=C2/Sc3ccccc3N2C)SC1=Nc1c(C)n[nH]c1C,viability,[1],107%
same,Her2 level,[2],86.5% (inactive)
same,viability,[3],107% (inactive)
same,viability,[4],85% (inactive)
same,viability,[5],75.5% (inactive)
same,inhibition,[6],-5.2% (inactive)
same,inhibition,[7],0.48% (inactive)
CC(=O)O[C@]1(C(C)=O)CC[C@H]2[C@@H]3C[C@H](C)C4=CC(=O)CC[C@]4(C)[C@H]3CC[C@@]21C,viability,[1],153%
same,Her2 level,[2],65% (inactive)
same,viability,[3],153% (inactive)
same,viability,[4],83.3% (inactive)
same,differential viability (reversal),[8]; H69AR cells + 2 uM doxorubicin,-5.03% (inactive)
same,viability,[8]; [15],6.83%
same,viability,[8]; [16],1.8%
O=C(NCc1nnc(SCC(=O)N2CCC(Cc3ccccc3)CC2)o1)c1ccccc1F,viability,[1],85%
same,Her2 level,[2],96.5% (inactive)
same,viability,[3],85% (inactive)
same,viability,[4],74.5% (inactive)
same,viability,[5],98.8% (inactive)
same,differential viability (reversal),[8]; H69AR cells + 2 uM doxorubicin,3.91% (inactive)
same,viability,[8]; [15],94.8%
same,viability,[8]; [16],98.8%
same,inhibition,[6],1.6% (inactive)
same,inhibition,[7],3.11% (inactive)
same,growth inhibition,[9],5.21% (inactive)
same,growth inhibition,[10],17.2% (inactive)
same,viability increase,[11],-0.76% (inactive)
same,viability,[12],90.2% (inactive)
same,viability,[13],92.2% (inactive)
same,inhibition,[14],1.69% (inactive)
CCOC(=O)c1sc(NC(=O)CSc2n[nH]c(-c3ccccc3)n2)c(C#N)c1C,viability,[1],122%
same,Her2 level,[2],65.5% (inactive)
same,viability,[3],122% (inactive)
same,viability,[4],48.2% (inactive)
same,differential viability (reversal),[8]; H69AR cells + 2 uM doxorubicin,9.27% (inactive)
same,viability,[8]; [15],32%
same,viability,[8]; [16],41.3%
same,inhibition,[6],-6.27% (inactive)
same,inhibition,[7],2.38% (inactive)
CCOC(=O)c1c(NC(=O)Cn2c(C)nc3ccccc32)sc2c1CCC2,viability,[1],107%
same,Her2 level,[2],107% (inactive)
same,viability,[3],107% (inactive)
same,viability,[4],63% (inactive)
same,differential viability (reversal),[8]; H69AR cells + 2 uM doxorubicin,3.14% (inactive)
same,viability,[8]; [15],54.7%
same,viability,[8]; [16],57.8%
same,inhibition,[6],-4.53% (inactive)
same,inhibition,[7],-0.97% (inactive)
O=C(Nc1ccc(F)cc1)N(Cc1ccco1)Cc1cc2cc3c(cc2[nH]c1=O)OCO3,viability,[1],86.5%
same,Her2 level,[2],90.5% (inactive)
same,viability,[3],86.5% (inactive)
same,viability,[4],58.7% (inactive)
same,differential viability (reversal),[8]; H69AR cells + 2 uM doxorubicin,35.4% (inactive)
same,viability,[8]; [15],19.6%
same,viability,[8]; [16],55%
same,inhibition,[6],-6.32% (inactive)
same,inhibition,[7],-12.8% (inactive)
O=C(NCc1ccc2c(c1)OCO2)c1cccc2c1C(=O)N(C1CCCCC1)C2,viability,[1],102%
same,Her2 level,[2],72.5% (inactive)
same,viability,[3],102% (inactive)
same,viability,[4],87% (inactive)
same,differential viability (reversal),[8]; H69AR cells + 2 uM doxorubicin,-12.7% (inactive)
same,viability,[8]; [15],71.9%
same,viability,[8]; [16],59.2%
same,inhibition,[6],-0.38% (inactive)
same,inhibition,[7],2.83% (inactive)
CCSc1nnc(NC(=O)c2ccccn2)s1,viability,[1],92%
same,Her2 level,[2],80.5% (inactive)
same,viability,[3],92% (inactive)
same,viability,[4],18.4% (active)
same,differential viability (reversal),[8]; H69AR cells + 2 uM doxorubicin,-14% (inactive)
same,viability,[8]; [15],34.8%
same,viability,[8]; [16],20.8%
same,inhibition,[6],4.03% (inactive)
same,inhibition,[7],9.21% (inactive)
O=C(NCc1ccco1)c1cc2c(s1)CSC2,viability,[1],97.5%
same,Her2 level,[2],88% (inactive)
same,viability,[3],97.5% (inactive)
same,viability,[4],82.8% (inactive)
same,differential viability (reversal),[8]; H69AR cells + 2 uM doxorubicin,-26.3% (inactive)
same,viability,[8]; [15],83.6%
same,viability,[8]; [16],57.3%
same,inhibition,[6],-0.92% (inactive)
same,inhibition,[7],2.86% (inactive)
COc1ccc(-c2noc(CCC(=O)NCCCN3CCC(Cc4ccccc4)CC3)n2)cc1,viability,[1],87.5%
same,Her2 level,[2],77% (inactive)
same,viability,[3],87.5% (inactive)
same,viability,[4],33.1% (inactive)
same,differential viability (reversal),[8]; H69AR cells + 2 uM doxorubicin,-1.48% (inactive)
same,viability,[8]; [15],64.4%
same,viability,[8]; [16],63%
same,inhibition,[6],1.05% (inactive)
same,inhibition,[7],-6% (inactive)
CCN(CC)CC(=O)Nc1ccc(-c2nc3cc(NC(=O)CN(CC)CC)ccc3o2)cc1,viability,[1],91%
same,Her2 level,[2],82.5% (inactive)
same,viability,[3],91% (inactive)
same,viability,[4],3.96% (active)
same,differential viability (reversal),[8]; H69AR cells + 2 uM doxorubicin,-14.4% (inactive)
same,viability,[8]; [15],58.6%
same,viability,[8]; [16],44.2%
same,inhibition,[6],-2.13% (inactive)
same,inhibition,[7],-9.34% (inactive)
COc1ccc(Br)cc1C1N2CC3(C)CN1CC(C)(C2)C3=O (stereo not given),viability,[1],114%
same,Her2 level,[2],89.5% (inactive)
same,viability,[3],114% (inactive)
same,viability,[4],97.1% (inactive)
same,differential viability (reversal),[8]; H69AR cells + 2 uM doxorubicin,-33% (inactive)
same,viability,[8]; [15],87.3%
same,viability,[8]; [16],54.3%
same,inhibition,[6],-5.97% (inactive)
same,inhibition,[7],-3.61% (inactive)
